Assay outcomes: PubChem, National Center for Advancing Translational Sciences (NCATS)
HT1080 IDH1KD tx = HT-1080 IDH1 knockdown cell toxicity (counter line); hit rate 2% among 360,000; HT-1080 IDH1 knockdown viability, ATP luminescence, 48 h; Potency, µM (top dose mostly 46.1 µM), inactives show at the top dose activity, negative = toxicity, hits mostly cytotoxic;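 further: 0% = DMSO wells and -100% = cell-free medium wells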
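HT-1080-IDH1KD cells (IDH1 knocked down), 750/well in RPMI with 5% FBS, treated with compound 48 h at 37 degrees C. Viability by CellTiter-Glo luminescence, normalised to DMSO and no-cell wells; concentration-response curves classed.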
KB-V1 cytotox = KB-V1 MDR subline cytotoxicity; AID 1347076; hit rate 3.4% among 400,000; Potency, µM (titrated, usually from 46.1 µM), hits mostly cytotoxic; KB-V1 MDR cells viability, CellTiter-Glo, 72 h; further: on the % scale 0 is the no-effect control and ±100 the full control effect; nearly all actives have a fitted effect of over 60% in size
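Cytotoxicity via CellTiter-Glo luminescence after 72 h compound exposure at 37 degrees C. Cells: drug-selected KB-V1 line, DMEM phenol-red free plus 10% FBS. Compounds tested at multiple concentrations; normalized data fitted to concentration-effect curves.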
HT1080-NT tox = kills 2HG-producing HT-1080-NT fibrosarcoma cells | HT-1080-NT fibrosarcoma viability, CellTiter-Glo ATP luminescence, 48 h | Potency, µM (top dose mostly 46.1 µM), inactives show top-dose activity, negative = less viability, usual class: cytotoxic | hit rate 1.6% among 360,000;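 further: NT is the 2HG producing partner of a matched IDH1 knockdown line; 0% = DMSO-treated cells and -100% = media-only wells without cells; nearly all actives have a fitted effect of over 55% in size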
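HT-1080-NT; 750 cells/well; 5% FBS RPMI; 48 h compound, 37 degrees C; CellTiter-Glo luminescence; curve fitting and curve-class assignment.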
SW480 rerep = DNA re-replication induction in SW480 cells; SW480 DNA re-replication, Hoechst DNA content imaging, 48 h; Potency, µM (series often up to 46.1 µM), without a hit: at the top dose re-replication activation, hits mostly activators; hit rate 1.8% among 340,000; AID 624297; further: % of control where 0% means no effect; nearly all actives have a fitted effect of over 55% in size
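Quantitative HTS format with DMSO vehicle controls; 48 hr drug incubation at 37 C, then 40 min Hoechst staining and scanning imager measurement at 405 nm excitation.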
MCF10A rereplic = induces DNA re-replication in MCF 10a normal breast cells; MCF 10A DNA re-replication, Hoechst nuclear intensity, 48 h; Potency, µM (doses to about 46.1 µM), without a hit: at the top dose activity, positive = re-replication, most hits filed as activators; hit rate 2.9% among 350,000; AID 624296; further: % of control where 0% means no effect; nearly all actives have a fitted effect of over 50% in size
KB-3-1 cytotox = kills parental KB-3-1 adenocarcinoma cells; KB-3-1 viability, CellTiter-Glo ATP luminescence, 72 h; Potency, µM (top dose mostly 46.1 µM), most hits filed as cytotoxic; hit rate 1.4% among 400,000; further: on the % scale 0 is the no-effect control and ±100 the full control effect; nearly all actives have a fitted effect of over 60% in size
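Parental KB-3-1 adenocarcinoma cells in phenol-red-free DMEM with 10% FBS were pin-treated with compounds at several concentrations, incubated 72 h at 37 °C, and viability read by CellTiter-Glo luminescence; concentration-effect curves were fitted after normalization.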
Active calls of the source: *; i = inactive; u = inconclusive; x = not tested or not shown; ! = a repeat was not active; [ ] = another dose, or the depositor's remark. Most compounds without a hit are left out; they make up all but 8% or so of the library. The call rests on the fitted dose curve; in most records, active means well fitted curve in the direction sought with a large enough effect; inconclusive means small, poorly fitted or top-dose-only effect, or another doubt; inactive means no such curve, though single readings can be large; an effect the other way counts as inactive or inconclusive. Potency means the concentration at half of the fitted maximal effect.

SMILES | HT1080 IDH1KD tx | KB-V1 cytotox | HT1080-NT tox | SW480 rerep | MCF10A rereplic | KB-3-1 cytotox
COc1ccc(/C=C/C(=O)OCC(=O)c2ccccc2F)cc1 | 16% | i | 14% | -4% | -3% | i
O=C(NCC1CCCO1)c1cccc2c1C(=O)c1ccc(N3CCC(Cc4ccccc4)CC3)cc1S2(=O)=O (stereo not drawn) | -19% | 23µM* | -12% | 3% | 3.7µM* | u
CC(C)(C)CC(C)(C)NC(=S)NC1CCN(Cc2ccccc2)CC1 | 0% | 5.2µM* | -1% | u | u | u
O=C(Nc1cccc(C(F)(F)F)c1)Nc1ccc(N2CCCC2)c(S(=O)(=O)Nc2ccccc2Cl)c1 | 8.2µM* | 8.2µM* | u | u | 4.6µM* | 7.3µM*
Cc1ccc(C(=O)CCS(=O)(=O)c2ccc(Cl)cc2)cc1 | -5% | i | 13% | 9.2µM* | 3.3µM* | i
Cc1ccc(S(=O)(=O)CCC(=O)OCC(=O)Nc2cccc(S(=O)(=O)N3CCCCC3)c2)cc1 | -8% | i | -4% | x | x | i
COC(=O)c1cnc(Oc2c(Cl)cc(N)cc2Cl)cc1C(F)(F)F | 16µM* | i | u | u | u | i
COc1ccc(NC(=O)C2CCCN(S(=O)(=O)c3c(C)n[nH]c3C)C2)cc1OC (stereo not drawn) | -2% | i | 0% | -4% | 2.1µM* | i
Cc1ccc(CC(=O)NCc2ccc(F)cc2)cc1 | 7.3µM* | u | 9.2µM* | 18µM* | u | u
CCOc1ccc(N(C)S(=O)(=O)c2ccc(-c3cc(C)no3)s2)cc1 | 7.3µM* | u | 12µM* | 9.2µM* | 4.6µM* | 5.8µM*
COc1ccccc1/C=C/C1(C(=O)NC2CCCC2)CC(=O)N1c1ccc(C)cc1 (stereo not drawn) | u | 2.9µM* | u | u | 18µM* | 21µM*
CC(=O)c1ccc(N2C(=O)C3C(C2=O)C(C(=O)c2ccc(Cl)cc2)N2CCCC32)cc1 (stereo not drawn) | u | u | 16µM* | u | 12µM* | u
CCOc1ccc(N(CCC#N)S(=O)(=O)c2ccc(OC)cc2)cc1 | u | 21µM* | u | u | u | u
O=C(COc1ccccc1)N1CCN(S(=O)(=O)c2ccc(Br)cc2)CC1 | 1% | i | 5% | -7% | 1% | i
NC(Cc1ccc(F)cc1)c1csc(Nc2cc(Oc3ccccc3)ncn2)n1 (stereo not drawn) | 16µM* | u | u | x | x | u
Cc1cccc(C(=O)Nc2sc3c(c2C(=O)O)CCCC3)c1 | -24% | 7.3µM*! | u | 3% | u | 6.5µM*!
Cc1cccn2c(=O)c3cc(C(=O)NCC4CCCO4)c(=N)n(CCc4ccccc4)c3nc12 (stereo not drawn) | 1% | i | 7% | u | 26% | i
O=C1c2cccc3cccc(c23)C(=O)N1OS(=O)(=O)c1ccc(Cl)cc1 | 12% | i | -15% | -38% | -14% | i
S=C(NCc1ccccc1)C(=S)NCc1ccccc1 | 0% | i | 1% | -3% | 0% | i
CC(C)Cn1c(O)c(/C=C2\C=NN=C2c2ccccc2)sc1=S | 3% | u | -17% | u | 23µM* | i
O=C1CCC(c2ccccc2)c2ccccc21 (stereo not drawn) | 2% | i | 0% | -8% | -4% | i
O=C(CCC1N=C2c3ccccc3N=C(SCC(=O)Nc3ccccc3F)N2C1=O)NCc1ccccc1 (stereo not drawn) | x | u | x | x | x | i
CNC[C@H](O)c1ccc(OC(=O)C(C)(C)C)c(OC(=O)C(C)(C)C)c1 | x | x | x | -2%[20.6 µM] | 2%[20.6 µM] | x
C=CCN1C(=O)C(CC(=O)Nc2ccc(OC)cc2)N(Cc2ccco2)C1=S (stereo not drawn) | -4% | 21µM* | -3% | 0% | -3% | i
Cc1occc1C(=O)N/N=C/C=C/c1ccc(N(C)C)cc1 | u | i | u | 0.012µM* | u | i
SMILES | HT1080 IDH1KD tx | KB-V1 cytotox | HT1080-NT tox | SW480 rerep | MCF10A rereplic | KB-3-1 cytotox
Cc1nn(-c2ccccc2)c(C)c1C(=O)NCc1cccs1 | 14% | i | 7% | -108% | 1% | i
COc1ccc(N2C(=O)C(CC(=O)Nc3ccccc3)N(CCC3=CCCCC3)C2=O)cc1 (stereo not drawn) | x | i | x | x | x | i
CN(CC1CCOCC1)C(=O)c1ccc2nc(Cc3cccc(Cl)c3)oc2c1 | -8% | x | 0% | 10% | 18µM* | x
CCOC(=O)c1ccc(N2C(=O)c3n[nH]c(-c4ccco4)c3C2c2ccccc2OC)cc1 (stereo not drawn) | x | u | x | x | x | i
COC(=O)c1cc(OC)c(OC)cc1NCC(=O)Nc1ccc(OC)c(OC)c1 | 0% | u | 1% | -120% | 9% | i
CCOCCCNC(=O)CN1C(=O)c2c(c3ccccc3n2C)C1c1ccc(OC)cc1 (stereo not drawn) | x | i | x | x | x | i
COc1ccc2cc1Oc1ccc(cc1)C[C@H]1c3c(cc(OC)c4c3Oc3c(ccc5c3[C@H](C2)N(C)CC5)O4)CCN1C | -2% | u | -3% | u | u | i
CC(=O)N1CCCc2cc(S(=O)(=O)N(C)CC(=O)Nc3ccc(C(C)C)cc3)ccc21 | x | i | x | x | x | i
O=S(=O)(Nc1nc2ccccc2nc1N1CCc2ccccc2C1)c1ccc(Br)cc1 | u | i | -20% | 0% | 15µM* | u
O=C(Cn1ncc2ccc(Cl)cc21)NCc1ccc(F)cc1 | x | u | x | x | x | i
Cc1ccc(-c2nc3scc(CCNC(=O)Cc4ccc(Cl)cc4)n3n2)cc1 | x | i | x | x | x | i
C=CCN1C(=O)N/C(=C/c2ccccc2OCC(=O)Nc2ccc(F)cc2)C1=O | -3% | i | u | 333% | 23µM* | i
Cc1cccc(N2CCN(C(=O)CS(=O)(=O)c3cccc4nsnc34)CC2C)c1 (stereo not drawn) | x | u | x | x | x | i
CCOC(=O)c1c(-c2ccccc2)oc2ccc(NS(=O)(=O)c3cc(C)c(C)cc3C)cc12 | x | i | x | x | x | i
Cc1ccc(N(C(C)C(=O)N2CCOCC2)S(C)(=O)=O)cc1C (stereo not drawn) | 0% | i | -5% | 23µM* | -13% | i
CCN(CC)c1ccc(NC(=O)CN2CCN(S(=O)(=O)c3ccc(C(C)C)cc3)CC2)cc1 | x | i | x | x | x | i
CCOC(=O)C1(CCCc2ccccc2)CCN(Cc2cn(CC)nc2C)CC1 | u | i | u | u | u | 21µM*
c1ccc(-c2noc(-c3ccncc3)n2)nc1 | u | i | 11µM* | 2% | -18% | u
